Several values for one entry are separate records, joined by “and”; a condition that tells them apart may be missing. Identical values can stand only once. About 83,000 compounds went through this panel and 20% of them were active in at least one assay; those are over-represented in the sample as a whole.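 The endpoint reported here, percent growth, reads 100 for growth as untreated, 0 for no net growth and -100 for all cells dead.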 Activity calls are given as the source filed them. The calls were made as follows: active = growth percent below 10; inactive = the rest.

This assay deals with MDA-MB-468 breast. The assay can be described thus: NCI-60 one-dose screen, 48 h (100 = growth as untreated, 0 = no growth, -100 = all killed). The following applies: 10 µM unless noted.
Consider `COc1ccc(-c2cc(-c3cn(-c4cccc(Cl)c4)nc3-c3ccc(OC)cc3)[nH]c(=S)n2)cc1`, for which the growth was 39% (inactive).
Regarding `C=C1C(=O)O[C@H]2[C@H]1CC/C(COC(=O)/C=C\C(=O)NCc1ccc(Cn3c(=O)sn(-c4ccc(Cl)cc4)c3=O)cc1)=C\CC[C@@]1(C)O[C@@H]21`, the growth is -83.5% (active).
Then `CN(C)C(=O)Oc1cccc([N+](C)(C)C)c1`, with 102% (inactive).
As to `CN(C)C(=O)c1cc2cnc(Nc3ccc(-c4csc5c(=S)cc(N6CCOCC6)oc45)cc3)nc2n1C1CCCC1`, the growth was 1.46% (active).
Then `NC(=O)c1c(NC(=O)COC(=O)Cc2ccccc2F)sc2c1CCC2`, with 112% (inactive); and `OCc1n(Cc2ccc3ccccc3c2)cc[n+]1Cc1ccc2ccccc2c1`, with -29% (active); and `CN(C)c1cccc2c(S(=O)(=O)N[C@H]3CC[C@H]4[C@@H]5CCc6cc(O)ccc6[C@H]5CC[C@]34C)cccc12`, with 34.5% (inactive).
Under `C=C(CBr)[C@@H]1CC[C@]2(C(=O)O)CC[C@]3(C)[C@H](CC[C@@H]4[C@@]5(C)CCC(=O)C(C)(C)[C@@H]5CC[C@]43C)[C@@H]12` stands 40.3% (inactive).
Turning to `CC/C(=C(/c1ccc(O)cc1)c1ccc(OCCN2CCCCCC2)cc1)c1ccc(Cl)cc1`, the growth is 38.6% (inactive).
Under `Cc1ccc(NC(=O)COC(=O)c2ccc(S(=O)(=O)N3CCCCCC3)cc2)cc1` stands 92.9% (inactive); under `CSc1nc2sc3cc(Cl)ccc3n2c(=N)c1C#N`, -45% (active); under `C[C@@H](NC(=O)[C@@H](CC(=O)N1CCC(N2CCCCC2)CC1)N1C(=O)[C@@H](N2C(=O)OC[C@@H]2c2ccccc2)[C@H]1/C=C/c1cccc(Cl)c1)c1ccccc1`, 1.45% (active).
Then `N#C/C(=C\c1ccc(-c2cccc(C(F)(F)F)c2)o1)c1nc(-c2ccco2)cs1`, with -37% (active); and `O=C1C=CC(=O)N1c1ccc(O)cc1`, with 88.9% (inactive); and `O=C(O)c1ccc2cccnc2c1O`, with -31.1% (active).
Then `COc1cc(-c2nc(-c3ccccc3)[nH]c2-c2ccnc(NCCCNS(=O)(=O)c3ccc(C)cc3)n2)ccc1F`, with 79.4% (inactive).
For the compound `Cc1cc2nc3cc(C)c(N)cc3[n+](-c3ccccc3)c2cc1N`, the growth is 2.5% (active).
Regarding `Cc1ccc2c(=O)cc(C(=O)Nc3sc4c(c3C(=O)NCc3cccnc3)CCCC4)oc2c1C`, the growth is 109% (inactive).
Under `CSc1ccc(/C(=N/N=C(N)N)c2ccc(F)cc2)cc1` stands -34.6% (active).
Under `N#C/C(=C\c1cccc2cnccc12)N1N=NC2C=CC=CC21` (stereo not given) stands 32.9% (inactive); under `COc1ccc(CCN(C)CCCC(C#N)(c2ccc(OC)c(OC)c2)C(C)C)cc1OC` (stereo not given), 97.9% (inactive) and 89.5% (inactive); under `CCOC(=O)c1cnc2sc(-c3ccc(OC)cc3)nc2c1Cl`, 90.4% (inactive).
Then `CCN1C(=O)N(CC)C2SC(N/N=C/c3ccc(F)cc3)=NC21` (stereo not given), with 36.8% (inactive).
For the compound `O=c1[nH]nc(-c2ccccc2)c2sc3ncc(-c4ccc(Br)cc4)n3c12`, the growth is 13.7% (inactive).
Then `O=C1C=CC2(O)OC/C(=C\c3ccccc3)C(O)=C2C1=O` (stereo not given), with 10.3% (inactive); and `Oc1c(C(Nc2cccc3ccccc23)c2ccccc2)ccc2cccnc12` (stereo not given), with 26.7% (inactive); and `C=CCNC(=O)c1ccc(OC)cc1`, with 124% (inactive).
Under `Cc1ccc2nc(Cl)c(-c3nc4ccccc4o3)cc2c1` stands 100% (inactive); under `CCOC(=O)Nc1cccc(-n2cnc3cc(-c4ccc(O)cc4)ccc32)c1`, 20.4% (inactive); under `COc1ccc(-c2csc(N/N=C/c3c(-c4ccc(S(C)(=O)=O)cc4)nc4ccccn34)n2)cc1`, 106% (inactive).
Under `CC(=O)c1ccc2c(c1)c1ccccc1n2C` stands 79.5% (inactive); under `C=C(C)[C@@H]1CC[C@]2(C(=O)OC)CC[C@]3(C)[C@H](CC[C@@H]4[C@@]5(C)C/C(=C/NC(N)=S)C(=O)C(C)(C)[C@@H]5CC[C@]43C)[C@@H]12`, 103% (inactive).
In the case of `S=C=NP1(N=C=S)=NP(N=C=S)(N=C=S)=NP(N=C=S)(N=C=S)=NP(N=C=S)(N=C=S)=N1` (stereo not given), the growth is 107% (inactive).
Under `C/C(=C(\c1ccc(OCCCN(C)C)cc1)c1ccc(OC(=O)Cc2ccccc2)cc1)c1ccc(Cl)cc1` stands 84.1% (inactive); under `CC(=O)O[C@H]1[C@H](CC#CC#CC[C@@H]2C[C@]3(C)[C@H]4CC=C5[C@H]6[C@@H](C)[C@H](C)CC[C@]6(C(=O)NCCCCCCCCN)CC[C@@]5(C)[C@]4(C)CC[C@H]3C(C)(C)[C@H]2OC(C)=O)C[C@]2(C)[C@H]3CC=C4[C@H]5[C@@H](C)[C@H](C)CC[C@]5(C(=O)NCCCCCCCCN)CC[C@@]4(C)[C@]3(C)CC[C@H]2C1(C)C`, 73.5% (inactive).

The values are drawn from PubChem BioAssay (NCI).
